Where “and” joins values, the source holds several entries; their conditions need not be identical. Equal values may be shown once. Inconclusive results are not listed. The source holds several records for some structures; these can differ, active in one and inactive in another. Calls of active or inactive are those of the source. Unless noted, the call rests on the fitted dose curve; in most records, active means well fitted curve in the direction sought with a large enough effect in the repeat runs; inconclusive means weak or mixed curves; inactive means no such curve, though single readings can be large; an effect the other way counts as inactive or inconclusive.
Key:
[1] = qHTS assay to identify small molecule antagonists of the estrogen receptor alpha (ER-alpha) signaling pathway using the BG1 cell line in the presence of 0.1 nM 17-beta-estradiol - cell viability counter screen (AID 1259241); further: nearly all actives have a fitted effect of over 40% in size; further: potency means the concentration at half of the fitted maximal effect
In short: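 VM7Luc4E2 cells (endogenous ER-alpha, 4×ERE-luciferase), hormone-starved 5 days in charcoal-stripped FBS, were treated with compounds plus 0.1 nM 17beta-estradiol for 22 hr at 37C; viability read in same wells as CellTiter-Fluor live-cell protease fluorescence.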

[2] = qHTS assay to identify small molecule antagonists of the androgen receptor (AR) signaling pathway using the MDA cell line in the presence of 0.5 nM R1881 - cell viability counter screen (AID 1259242); further: nearly all actives have a fitted effect of over 45% in size; further: potency means the concentration at half of the fitted maximal effect
In short: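 Counter screen for cytotoxicity run in the same wells as the AR antagonist reporter screen: MDA-kb2 cells were treated 16 hr with test compounds and 0.5 nM R1881, then live-cell protease activity was measured by fluorescence.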

[3] = target: Estrogen receptor (Homo sapiens) (UniProt P03372); assay: qHTS assay to identify small molecule antagonists of the estrogen receptor alpha (ER-alpha) signaling pathway using the BG1 cell line in the presence of 0.1 nM 17-beta-estradiol (AID 1259244); further: nearly all actives have a fitted effect of over 50% in size; further: potency means the concentration at half of the fitted maximal effect
In short: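 Cells: VM7Luc4E2, endogenous ER-alpha, 4x ERE-luc stable. Pre-culture 5 d, phenol red-free, charcoal-stripped FBS. Plated 24 h, compound + E2 0.1 nM final, 22 h 37C/5% CO2. Readout ONE-Glo luminescence.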

[4] = qHTS assay to identify small molecule HDAC inhibitors - cell viability counter screen (AID 1259365); further: series mostly up to about 92 µM; nearly all actives have a fitted effect of over 50% in size
In short: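 Wild-type HCT-116 cells were seeded at 1,500 per well, incubated overnight at 37 C, then exposed to compounds in DMSO for 2hr. Viability was read by CellTiter-Glo luminescence after 30min at room temperature.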

[5] = qHTS assay to identify small molecule antagonists of the sonic hedgehog signaling (Shh) pathway - cell viability counter screen (AID 1259367); further: nearly all actives have a fitted effect of over 55% in size; further: potency means the concentration at half of the fitted maximal effect
In short: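 Cells: 3T3 Gli1-Luc, 2,000/well, 4 hr pre-incubation. Compounds in DMSO, then conditioned medium. Incubation 24 hr, 37C, 5% CO2. CellTiter-Fluor at 23 hr, 1 hr, fluorescence.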

[6] = qHTS assay to identify small molecule agonists of the sonic hedgehog signaling (Shh) pathway (AID 1259368; calls by dose curve; further: series mostly up to about 92 µM; nearly all actives have a fitted effect of over 15% in size)
In short: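 3T3Gli1-Luc (NIH/3T3 clone, stable Gli1-Luc); 4 hr pre-incubation, then cpd in DMSO 24 hr, 37 C/5% CO2; luciferase reagent 30 min RT; luminescence.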

[7] = qHTS assay to identify small molecule HDAC inhibitors (AID 1259364); further: nearly all actives have a fitted effect of over 45% in size; further: potency means the concentration at half of the fitted maximal effect; on activity change, negative = inhibition: top concentration of the series differs between compounds
In short: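 Luminescence from a cell-permeant luminogenic class I/II HDAC substrate reports endogenous deacetylase activity in intact HCT-116 cells treated with compounds for 2 h.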

[8] = qHTS assay to identify small molecule agonists of the sonic hedgehog signaling (Shh) pathway - cell viability counter screen (AID 1259366); further: nearly all actives have a fitted effect of over 50% in size
In short: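 NIH/3T3-derived 3T3 Gli1-Luc cells (stable Gli1-responsive firefly luciferase reporter) were seeded, rested 4 hr at 37 C/5% CO2, then exposed to compounds in DMSO for 24 hr; viability was read by CellTiter-Fluor fluorescence in the same wells.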

[9] = qHTS assay to identify small molecule phospholipidosis (PLD) inducers (AID 1259344; active means well fitted curve in the direction sought with a large enough effect; an effect the other way counts as inactive or inconclusive)
In short: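 Phospholipidosis is scored by imaging LipidTOX-stained pits in HepG2 cells exposed to compound for 24 h at 37 C; pit counts and integrated intensities per well and per cell serve as outputs.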
On the % scale 0 is the no-effect control and ±100 the full control effect.

Chain of Estrogen receptor (Homo sapiens) (P03372 whole entry, looked up): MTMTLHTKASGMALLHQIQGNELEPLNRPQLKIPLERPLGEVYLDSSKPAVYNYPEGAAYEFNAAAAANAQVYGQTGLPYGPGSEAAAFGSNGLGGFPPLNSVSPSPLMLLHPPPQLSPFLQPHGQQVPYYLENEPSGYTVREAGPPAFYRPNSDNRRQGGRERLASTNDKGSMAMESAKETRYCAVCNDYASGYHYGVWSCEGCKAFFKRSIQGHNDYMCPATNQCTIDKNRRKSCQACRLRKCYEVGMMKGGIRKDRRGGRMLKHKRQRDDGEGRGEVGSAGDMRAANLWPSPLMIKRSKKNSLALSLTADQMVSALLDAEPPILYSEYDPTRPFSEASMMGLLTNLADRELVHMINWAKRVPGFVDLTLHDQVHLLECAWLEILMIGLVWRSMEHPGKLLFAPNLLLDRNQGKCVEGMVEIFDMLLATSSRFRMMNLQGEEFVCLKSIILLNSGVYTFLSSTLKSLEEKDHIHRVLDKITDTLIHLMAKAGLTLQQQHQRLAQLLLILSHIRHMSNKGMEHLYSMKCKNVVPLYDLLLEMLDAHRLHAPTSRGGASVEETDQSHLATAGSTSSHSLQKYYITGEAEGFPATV

Cc1cccc(O)c1C
inactive: Potency [1] | Potency [2] | Potency [3] | Potency [4] | Potency [5] | Potency [6]

CCCCOCCOC(=O)c1ccccc1C(=O)OCCOCCCC
47.5 µM (active) and inactive: Potency [3]
53.3 µM (active) and inactive: Potency [5]
inactive: Potency [1] | Potency [2] | Potency [7] | Potency [4] | Potency [8] | Potency [6]

CCCCC/C=C/CC1CC(=O)OC1=O (stereo not given)
inactive: Potency [1] | Potency [2] | Potency [3] | Potency [7] | Potency [4] | Potency [5] | Potency [6]

Cc1scc2c1N(C(=O)CN1CCN(C)CC1)c1ccccc1NC2=O
inactive: Potency [1] | Potency [2] | Potency [3] | Potency [7] | Potency [4] | Potency [5] | Potency [6]

CC(=O)OCC1=C(C(=O)O)N2C(=O)[C@@H](NC(=O)Cc3cccs3)[C@H]2SC1
inactive: Potency [1] | Potency [2] | Potency [9] | Potency [7] | Potency [4] | Potency [5] | Potency [6]

O=C(Oc1ccccc1)c1ccccc1O
inactive: Potency [1] | Potency [2] | Potency [9] | Potency [4] | Potency [8] | Potency [5] | Potency [6]

CC(C(O)c1ccc(O)cc1)N1CCC(Cc2ccccc2)CC1 (stereo not given)
inactive: Potency [1] | Potency [2] | Potency [3] | Potency [4] | Potency [8] | Potency [5] | Potency [6]

C=C(C)C(=O)O
inactive: Potency [1] | Potency [2] | Potency [3] | Potency [4] | Potency [8] | Potency [5] | Potency [6]

C1COC(NC(C2CC2)C2CC2)=N1
inactive: Potency [1] | Potency [2] | Potency [9] | Potency [7] | Potency [4] | Potency [8] | Potency [5] | Potency [6]

NCCCCCC(=O)O
inactive: Potency [1] | Potency [2] | Potency [3] | Potency [7] | Potency [4] | Potency [8] | Potency [5] | Potency [6]

c1ccc2cc3c(ccc4ccccc43)cc2c1
inactive: Potency [1] | Potency [2] | Potency [3] | Potency [4] | Potency [5] | Potency [6]
active: Potency [7] 30.7 µM and 27.3 µM

[Cl][In]([Cl])[Cl]
inactive: Potency [1] | Potency [2] | Potency [3] | Potency [7] | Potency [4] | Potency [5] | Potency [6]

CCCNC(C)C(=O)Nc1ccccc1C (stereo not given)
inactive: Potency [1] | Potency [2] | Potency [9] | Potency [7] | Potency [4] | Potency [5] | Potency [6]

NCCO
inactive: Potency [1] | Potency [2] | Potency [9] | Potency [7] | Potency [4] | Potency [8] | Potency [6]
inactive and 43.3 µM (active): Potency [5]

CC(C)(C)NC(=O)[C@@H]1CN(Cc2cccnc2)CCN1C[C@@H](O)C[C@@H](Cc1ccccc1)C(=O)N[C@H]1c2ccccc2C[C@H]1O
inactive: Potency [1] | Potency [2] | Potency [9] | Potency [7] | Potency [4] | Potency [6]

COC(=O)/C=C/c1ccccc1
inactive: Potency [1] | Potency [2] | Potency [3] | Potency [7] | Potency [4] | Potency [8] | Potency [5] | Potency [6]

O=C(O)c1cc(Cl)cc(Cl)c1
inactive: Potency [1] | Potency [2] | Potency [3] | Potency [7] | Potency [4] | Potency [8] | Potency [5] | Potency [6]

c1cc(C(c2ccc(OCC3CO3)cc2)C(c2ccc(OCC3CO3)cc2)c2ccc(OCC3CO3)cc2)ccc1OCC1CO1 (stereo not given)
inactive: Potency [1] | Potency [2] | Potency [3] | Potency [7] | Potency [4] | Potency [5] | Potency [6]

C=CC(=O)OCCCCCCCC
inactive: Potency [1] | Potency [2] | Potency [3] | Potency [4] | Potency [5] | Potency [6]

Nc1ccc2cc3ccccc3cc2c1
inactive: Potency [1] | Potency [2] | Potency [3] | Potency [4]

CCCCCC(=O)O[C@]1(C(C)=O)CC[C@H]2[C@@H]3CCC4=CC(=O)CC[C@]4(C)[C@H]3CC[C@@]21C
68.1 µM (active) and inactive: Potency [5]
active: Potency [2] 43 µM | Potency [3] 48.2 µM
inactive: Potency [1] | Potency [7] | Potency [4] | Potency [6]

CC(=O)CC(C)=O
inactive: Potency [1] | Potency [2] | Potency [3] | Potency [4] | Potency [8] | Potency [5] | Potency [6]

CC(=O)C1=C(C)[C@@H]2C[C@@]3(C1)[C@H](C)CC[C@H]3C2(C)C
inactive: Potency [1] | Potency [2] | Potency [3] | Potency [7] | Potency [4] | Potency [5] | Potency [6]

O=C(O)CP(=O)(O)O
inactive: Potency [1] | Potency [2] | Potency [3] | Potency [4] | Potency [5] | Potency [6]

CCC[C@H](N[C@@H](C)C(=O)N1[C@H](C(=O)O)C[C@@H]2CCCC[C@@H]21)C(=O)OCC
inactive: Potency [1] | Potency [2] | Potency [3] | Potency [7] | Potency [4] | Potency [5] | Potency [6]

CCN1CCCC1CNC(=O)c1cc(S(=O)(=O)CC)c(N)cc1OC (stereo not given)
inactive: Potency [1] | Potency [2] | PLD induction [9] -3.27% [at 7.66 µM] | Potency [7] | Potency [4] | Potency [8] | Potency [5] | Potency [6]

CC(C)(c1ccccc1)c1ccc(Nc2ccc(C(C)(C)c3ccccc3)cc2)cc1
inactive: Potency [1] | Potency [2] | Potency [3] | Potency [7] | Potency [4] | Potency [8] | Potency [5] | Potency [6]

NC(=Nc1ccccc1)Nc1ccccc1
inactive: Potency [1] | Potency [2] | Potency [4] | Potency [8] | Potency [5] | Potency [6]
686 nM (active) and inactive: Potency [7]
active: Potency [3] 10.9 µM

Nc1nc2ccccc2[nH]1
inactive: Potency [1] | Potency [2] | Potency [3] | Potency [7] | Potency [4] | Potency [8] | Potency [5] | Potency [6]

C=C(C)C1CC=C(C)C(OC(C)=O)C1 (stereo not given)
inactive: Potency [1] | Potency [2] | Potency [3] | Potency [7] | Potency [4] | Potency [8] | Potency [5] | Potency [6]

NC(N)=Nc1nc(CSCC/C(N)=N/S(N)(=O)=O)cs1
inactive: Potency [1] | Potency [2] | Potency [9] | Potency [7] | Potency [4] | Potency [8] | Potency [5] | Potency [6]

CCCCN(CCO)CCCC
inactive: Potency [1] | Potency [2] | Potency [3] | Potency [7] | Potency [4] | Potency [8] | Potency [5] | Potency [6]

CC(C)C(=O)c1c(C(C)C)nn2ccccc12
inactive: Potency [1] | Potency [2] | PLD induction [9] -2.74% [at 7.66 µM] | Potency [4] | Potency [8] | Potency [5] | Potency [6]

CC(C)CCOC(=O)c1ccc(N(C)C)cc1
inactive: Potency [1] | Potency [2] | Potency [3] | Potency [4] | Potency [8] | Potency [5] | Potency [6]

c1ccc2c(c1)CCCC2C1=NCCN1 (stereo not given)
inactive: Potency [1] | Potency [2] | Potency [9] | Potency [7] | Potency [4] | Potency [5] | Potency [6]

CC(C)(C)c1cc(C(C)(C)C)c(O)c(C(C)(C)C)c1
inactive: Potency [1] | Potency [2] | Potency [3] | Potency [7] | Potency [4] | Potency [8] | Potency [5] | Potency [6]

CCCCCCCCCCCCCCCCCl
inactive: activity change, negative = cytotoxicity [1] 9.43% [at 19 µM] | viability change, negative = cytotoxic [2] -2.37% [at 19 µM] | activity change, negative = inhibition [3] 26.4% [at 19 µM] | activity change, negative = cytotoxicity [4] -13.9% [at 19 µM] | viability change, negative = cytotoxic [5] -3.23% [at 19 µM] | activity change [6] -1.24% [at 18.9 µM, stronger effect = higher value]

CC[C@@H](N)CO
inactive: Potency [1] | Potency [2] | Potency [7] | Potency [4] | Potency [8] | Potency [5] | Potency [6]

CC(N)=O
inactive: Potency [1] | Potency [2] | Potency [7] | Potency [4] | Potency [8] | Potency [5] | Potency [6]

Nc1cc(S(=O)(=O)O)cc2cc(S(=O)(=O)O)cc(O)c12
inactive: Potency [2] | Potency [7] | Potency [4] | Potency [8] | Potency [6]
active: Potency [1] 27.3 µM

— PubChem BioAssay (Tox21)
